# Screening data (PubChem BioAssay)
# Efflux pump mplx = inhibitors of Candida antifungal efflux pumps expressed in yeast; inhibition, % at 10 µM; S. cerevisiae Candida pump triplex, Nile Red efflux; AID 485275; hit rate 0.44% among 330,000;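 active means plate passing quality check with inhibition over a set limit, or well fluorescence over plate mean plus 4 SD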;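 further: Nile Red retained in pooled yeast measured as flow cytometry median fluorescence; 0% = buffer negative control and 100% = Enniatin B positive control; higher means more Nile Red kept so more efflux inhibition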
# Yeast superoxide = lowers age-related superoxide in aged yeast cells; S. cerevisiae aged cells, superoxide DHE fluorescence; active compounds read low; superoxide response (% of plate mean), % at 10 µM; hit rate 0.18% among 330,000;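 active means superoxide response under a set limit, about three screen SD below normal, cut at about 65% in these data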;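 further: yeast aged for seven days with compound at 30 °C before DHE staining; 100% = average MFI of all compound-treated wells on the plate with controls excluded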
# GRK2 inh = human GRK2 inhibition via aptamer displacement; AID 488847; bead flow cytometry, FAM-aptamer displacement from GRK2; hit rate 0.59% among 330,000; P25098; inhibition of aptamer binding, % at 10 µM;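 active means inhibition of aptamer binding above 40%, roughly 3 SD of noise, on plates passing a quality check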;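 further: median bead fluorescence of bound FAM aptamer so fluorescent compounds give negative values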
# Target sequence (P25098 whole entry, looked up): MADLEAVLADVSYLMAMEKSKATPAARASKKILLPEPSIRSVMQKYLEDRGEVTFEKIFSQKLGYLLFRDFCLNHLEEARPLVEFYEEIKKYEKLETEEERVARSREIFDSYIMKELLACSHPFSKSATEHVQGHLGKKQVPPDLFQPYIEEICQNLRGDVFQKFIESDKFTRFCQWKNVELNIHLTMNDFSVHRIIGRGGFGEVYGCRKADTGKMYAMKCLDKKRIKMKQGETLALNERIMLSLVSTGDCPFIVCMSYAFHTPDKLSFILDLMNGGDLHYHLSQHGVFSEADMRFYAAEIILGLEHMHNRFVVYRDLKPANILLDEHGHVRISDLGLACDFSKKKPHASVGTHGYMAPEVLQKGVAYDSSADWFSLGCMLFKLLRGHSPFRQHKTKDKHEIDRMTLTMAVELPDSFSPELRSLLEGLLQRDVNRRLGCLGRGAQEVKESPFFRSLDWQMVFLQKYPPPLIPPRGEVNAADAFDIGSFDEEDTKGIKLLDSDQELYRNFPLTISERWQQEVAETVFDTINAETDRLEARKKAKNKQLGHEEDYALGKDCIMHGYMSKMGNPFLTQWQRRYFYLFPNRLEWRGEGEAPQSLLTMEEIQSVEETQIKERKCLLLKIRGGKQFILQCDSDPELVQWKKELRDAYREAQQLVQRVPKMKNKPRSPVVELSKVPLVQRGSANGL
# ATG4B inhibitor = blocks human ATG4B protease cleavage of LC3 substrate; hit rate 0.51% among 340,000; Q9Y4P1; AID 504462; inhibition, % at 8.33 µM; ATG4B cleavage of LC3-PLA2, NBD-HPC fluorescence, 1 h; in the data active means inhibition above about 40%
# Cmpd fluor yeast = compound fluorescence in yeast efflux pump counter-screen; shares compounds with Efflux pump mplx; S. cerevisiae AD/pABC3, flow cytometry; fluorescence ratio to DMSO, % at 10 µM; hit rate 4% among 1,700; AID 588517;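 active means fluorescence ratio to DMSO above its plate's cutoff, the plate mean ratio plus 5 SD, cut at about 210% in these data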;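 further: unstained yeast with no Nile Red so the signal is compound autofluorescence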
# CaMdr1 efflux inh = inhibitors of Candida albicans Mdr1 efflux pump | inhibition, % at 10 µM | S. cerevisiae AD/CaMDR1, Nile Red efflux, flow cytometry | hit rate 1% among 1,700 | AID 588518 | shares compounds with Efflux pump mplx; in the data active means inhibition above about 26%;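 further: 0% = DMSO vehicle and 100% = reference inhibitor; higher means more Nile Red retained so more efflux inhibition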
# CaCdr2 efflux inh = Candida Cdr2 efflux pump inhibition; shares compounds with Efflux pump mplx; S. cerevisiae AD/CaCDR2, Nile Red retention, flow cytometry; Nile Red retention ratio vs DMSO, % at 10 µM; hit rate 4% among 1,700; AID 588520; in the data active means Nile Red retention ratio vs DMSO above about 190%;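 further: higher ratio means more blocking of Cdr2 efflux of the dye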
# CaCdr1 efflux inh = inhibitors of Candida albicans Cdr1 efflux pump | shares compounds with Efflux pump mplx | S. cerevisiae AD/CaCDR1, Nile Red efflux, flow cytometry | AID 588522 | hit rate 1% among 1,700 | inhibition, % at 10 µM;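 active means inhibition above the screen-wide mean plus twice its standard deviation, cut at about 32% in these data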
# Active calls of the source: *; . = no result given; + = active, no number. Rows were chosen to be rich in hits. Some 1.6% of all compounds tested hit in one or more screens of this group.
SMILES,Efflux pump mplx,Yeast superoxide,GRK2 inh,ATG4B inhibitor,Cmpd fluor yeast,CaMdr1 efflux inh,CaCdr2 efflux inh,CaCdr1 efflux inh
O=C(NCc1ccc(Cl)cc1)N1CCc2ccccc2C1,1.3*,106,1,12,106,0,108,0
CCN1/C(=C\c2ccc3cc(C)ccc3[n+]2CC)Sc2cc(C)c(C)cc21,.,.,.,8,.,.,.,.
O=C(NCc1nc2ccccc2[nH]1)C1=C[C@H](C2CC2)C[C@H](OCc2ccc(CO)cc2)O1,0,103,0,6,.,.,.,.
Cc1ccc(Cl)cc1NC(=S)N1CCC(c2ccccc2)C1 (configuration not stated),0,105,20,7,.,.,.,.
COc1ccc2c(/C=C/c3cc[n+](C)cc3)c[nH]c2c1,9.1*,106,0,-3,+,23,256*,13
COc1ccc(CNC(=O)CCS(=O)(=O)c2ccc3c(c2)NC(=O)C(C)S3)cc1 (configuration not stated),0,105,23,-1,.,.,.,.
COCCn1c(=S)[nH]c2sc3c(c2c1=O)CCCC3,1.1*,109,3,0,87,0,89,0
CCn1c(SCC(=O)N/N=C/C(C)=C/c2ccco2)nnc1-c1ccccc1,0.8*,121,2,10,117,0,110,0
CCOC(=O)C1NN=C(C(=O)c2ccccc2)C1c1ccc(OC)cc1 (configuration not stated),1.4*,97,0,-4,100,0,112,0
CC[C@H](C)[C@H](NC(N)=O)C(=O)Nc1ccc(S(=O)(=O)NC(C)C)cc1,0,104,1,2,.,.,.,.
CC(=O)N1CCC(N(CCN2CCOCC2)C(=S)Nc2cc(C)ccc2C)CC1,0,112,1,-12,.,.,.,.
Cc1ccc(S(=O)(=O)N2CCCNCC2)cc1,0,107,2,-5,.,.,.,.
COc1ccc(CNC(=O)c2cccc(S(=O)(=O)N3CCCCC3)c2)cc1OC,0,96,0,-60,.,.,.,.
CN(C)NC(=S)NC(=O)C12CC3CC(CC(C3)C1)C2,0,90,0,-7,.,.,.,.
Cc1ccccc1N(C(=O)c1snc(C(N)=O)c1N)C(C(=O)NCC1CCCO1)c1ccc(F)cc1 (configuration not stated),0,119,3,5,.,.,.,.
COc1ccc(/C=C2\SC(c3ccc(C)cc3)=NC2=O)cc1OC,0.8*,134,0,-9,109,0,91,0
CNCc1ccccc1OCC(=O)Nc1ccccc1,8.2*,111,0,3,106,0,106,0
O=C(NCCC1=CCCCC1)c1c(O)nc2sccn2c1=O,0,80,0,-2,.,.,.,.
CCCS(=O)(=O)c1nc(S(=O)(=O)c2ccc(C)cc2)c(NCc2ccco2)s1,10*,103,1,32,98,0,87,0
Cc1ccc(C(=O)N(Cc2nc(-c3ccc(C)cc3)no2)C(C)C)cc1,0,109,1,1,.,.,.,.
Cc1cccc(-n2ncc3c(NC(C)C)ncnc32)c1,0,96,0,-3,.,.,.,.
Cc1ccccc1OCC(=O)Nc1nnc(C2CCCCC2)s1,0,103,3,2,102,0,99,0
COc1ccccc1NC(=O)N1CCC(C(=O)c2ccc(F)cc2)CC1,7.5*,95,0,-5,103,0,101,0
CCOC(=O)N1CCN(c2ccc(C(=O)CC)cc2F)CC1,0,111,2,0,.,.,.,.
Cc1ccc(NC2=NCC(=O)N2Cc2cccs2)cc1C,0,112,0,0,.,.,.,.
SMILES,Efflux pump mplx,Yeast superoxide,GRK2 inh,ATG4B inhibitor,Cmpd fluor yeast,CaMdr1 efflux inh,CaCdr2 efflux inh,CaCdr1 efflux inh
O=C(c1ccccc1F)N1CCN(c2ccccc2)CC1,-1,91,7,-5,.,.,.,.
Cc1ccc(/C=c2/sc3nnc(-c4ccccc4Cl)n3c2=O)o1,0,96,1,1,.,.,.,.
NC1=NC[C@H](Cc2ccc(O)cc2)N1CCc1cccc(F)c1,0,98,1,-1,90,0,85,0
COc1ccc(/C=N/NC(=O)C(=O)/C=C2\NC3(CCCC3)Cc3ccccc32)cc1,0,84,0,33,.,.,.,.
CCOC(=O)C1=C(C)N=c2s/c(=C\c3ccc(OCC(=O)O)cc3)c(=O)n2C1c1ccccc1 (configuration not stated),0,101,0,2,.,.,.,.
Oc1c(C(c2ccccn2)N2CCC(Cc3ccccc3)CC2)cc(Cl)c2cccnc12 (configuration not stated),53*,93,0,15,98,0,108,0
CC(C)N(C(=O)CSc1ccc(S(=O)(=O)N2CCCCC2)cn1)C(C)C,0,97,3,-4,.,.,.,.
CCN(C(=O)c1ccc(C)c(Br)c1)c1ccccc1,0,85,1,1,.,.,.,.
COc1cc(/C=N/NC(=O)CSc2ccccn2)ccc1OC(C)C,0,121,5,2,.,.,.,.
Cc1ccc(O)c(C(=O)CC(=O)c2ccccc2Cl)c1,0.6*,107,4,36,89,0,89,0
O=C(c1cc(COc2cccc(C(F)(F)F)c2)on1)N1CCC(c2ccncc2)CC1,0.5*,93,0,-12,146,3,206*,3
Cc1ccc(C)c(OCc2cc(C(=O)N3CCNC(=O)C3)no2)c1,0,89,0,-9,103,-1,90,0
C=CCN1C(=O)c2ccc(C(=O)NCCc3ccc(F)cc3)cc2C1=O,0,97,0,0,.,.,.,.
O=C(CN1C(=O)/C(=C\c2ccco2)SC1=S)Nc1ccc(O)cc1C(=O)O,0,77,16,40,.,.,.,.
O=[N+]([O-])c1c(Nc2ccccn2)cc(Cl)c2nonc12,11*,87,0,-3,.,.,.,.
O=C1C(Cc2ccccc2)Nc2ncnc(N3CCN(c4ccccc4)CC3)c2N1Cc1ccc(Br)cc1 (configuration not stated),82*,91,2,-5,110,56*,112,76*
CC(=O)Nc1ccc(S(=O)(=O)N2CCN(S(=O)(=O)c3ccc(NC(C)=O)cc3)CC2)cc1,0,97,0,16,.,.,.,.
